In the supplement of paper PMC10338343:
± gives the standard deviation.

Test system: EfPiwi piRISC loaded with piRNA #1 (26 nt)
Assay: pre-steady-state target cleavage rate (min^-1); auxiliary factor: 500 nM Ephydatia muelleri Gtsf1; guide: piRNA #1 5'p-UGAGGUAGUAGGUUGUAUAGUAUCCA; MIWI and MILI are mouse PIWI proteins and EfPiwi is from a freshwater sponge; tags in brackets are library labels; higher = faster piRNA-guided slicing of the target
Summary of the method: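 A transcribed, DNA-blocked target RNA library (0.1 nM) and 1 nM active affinity-purified piRISC bearing one synthetic guide were incubated in HEPES–potassium acetate buffer at 33 °C for 0–8 or 0–960 min, either with or without 500 nM GTSF1 partner protein. Uncleaved targets were sequenced, normalised to depth and to weakly complementary targets, and pooled over three trials, with k3 capped at 0.0001 min^-1. The pre-steady-state cleavage rate was derived with a burst-and-steady-state fit.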

Sequence | pre-steady-state target cleavage rate
GGAGACCUUUGAAUACAACCUACUACCUCA | 0.00525 ± 0.0038
GGAGACGAAACUAUACAACCAACUACCUCA | 0.0068 ± 0.0036
GGAGAGGAUACUAUACAACCUACUUCCUGA | 0.00331 ± 0.0022
GGAGUGGAUACUAUACAACCUUCUACCUGA | 0.00359 ± 0.0018
GGAGUGGAUACUAUACAACCUAGAUCCUCA | 0.00311 ± 0.0016
GGAGACCUAUCUAUACAACCUACUACGAGA | 0.00279 ± 0.0027
GGAGAGGAUACUAUACAACCUAGUACGUCA | 0.0044 ± 0.0019
GGAGAGGAUACUAUACAACCUAGCUACCUCA | 0.0038 ± 0.0017
GGAGAGGAUAGUAUACAACCUACUACCACA | 0.00287 ± 0.002
GGAGAGGAUACGUAUACAACCUACUACCUCA | 0.0803 ± 0.032
GGAGAGGAUACUAUACAACCUACUUCCACA | 0.00373 ± 0.0022
GGAGAGGAUACUAUACUACCAACUACCUCA | 0.00357 ± 0.0021
GGAGUGGACUACUAUACAACCUACUACCUCA | 0.0107 ± 0.0041
GGAGAGGAUACUAUACAACCUACAACGUCA | 0.00371 ± 0.0017
GGAGAGGUUACUAUACAACCUAGUACCUCA | 0.00366 ± 0.0015
GGAGACCUAACUAUACAACGUACUACCACA | 0.0055 ± 0.0049
GGAGACCUAUGAUAUGUUCCUACUCCCUCA | < 0.0001
GGAGACCUAUGAUAAGAACCUACUACCACA | < 0.0001
GGAGAGGAUACUAUACAACCAACAACCUCA | 0.00224 ± 0.0022
GGAGACGAUACAAUACAACCAACUACCUCA | 0.0037 ± 0.0029

Sequence | pre-steady-state target cleavage rate
GGAGACGAUACUAUCAACCUACUACCUCA | 0.0106 ± 0.0051
GGAGAGGAUACUCAUACAACCUACUACCUCA | 0.0605 ± 0.024
GGAGACCAUACUAUACUACCUACUACCACA | 0.0069 ± 0.0053
GGAGAGGAUAGUAUACUACCUACUACCUCA | 0.00274 ± 0.0027
GGAGACCUAUGAUAUGUACCUACAUACCUCA | < 0.0001
GGAGACCUAUGUAUACAACCUGACUACCUCA | < 0.0001
GGAGACCUUACUAUACAACCUACUACCACA | 0.00339 ± 0.0016
GGAGACCUAACUAUACCAACCUACUACCUCA | 0.00536 ± 0.0036
GGAGUGGAUACUAUACAACCUUCUACGUCA | 0.00426 ± 0.0016
GGAGACCUUACUAUACAACCUAGUACGUCA | 0.00357 ± 0.0023
GGAGACGAUACUAUACUAACCUACUACCUCA | 0.00448 ± 0.0044
GGAGACGAUACUAUACGAACCUACUACCUCA | 0.00658 ± 0.0033
GGAGAGGAUACUAUACAACCUAGUACCUGA | 0.00379 ± 0.0015
GGAGUGGAUACUAUACAACCUUGUACCUCA | 0.00568 ± 0.0024
GGAGACCUAUGAUAUGUUGGUACUACCUCU [g2:g10:cont:t1U] | < 0.0001
GGAGACCAUACUAUACUAACCUACUACCUCA | 0.0042 ± 0.0031
GGAGACCUAUGAAUACAACCUACAUGCUCA | < 0.0001
GGAGAGGAUACUAUACAACCUUCUACGUCA | 0.00356 ± 0.0021
GGAGACGAUACUAUUCAACGUACUACCUCA | 0.00355 ± 0.0011
GGAGAGGAUACUAUACAACCUACUACGUCA | 0.00636 ± 0.0029
